Compound activity: PubChem, several laboratories
Most compounds without a hit are left out; they make up all but 2.2% or so of the library.
CRFR2-BP ag = CRF-BP/CRF-R2 complex agonism. activation, % at 13.2 µM. 350,000 compounds, 0.46% hits. AID 588473. HEK293 CRF-R2/CRF-BP, calcium dye fluorescence (FLIPR); percent of saturating CRF peptide response;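 active means activation of at least 50%, plus an integration ratio under a set limit after plate pattern correction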;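 further: plate controls were neutral control wells without compound for no effect and CRF at EC100 for full effect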
RTF Ca sens act = cardiac RTF calcium sensitization; 340,000 compounds, 0.24% hits; activation, % at 7.2 µM; IANBD-labeled TnC RTF fluorescence at EC20 calcium; 0% EC20 calcium, 100% full calcium;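 active means activation above the mean over all tested compounds plus 3 SD, cut at about 30% in these data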;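 further: rise in fluorescence read as greater calcium sensitivity of cardiac thin filaments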
CRFR2-BP antag = CRF-BP/CRF-R2 complex antagonism; HEK293 CRF-R2/CRF-BP, CRF-induced calcium fluorescence; inhibition, % at 11.8 µM; 350,000 compounds, 0.59% hits;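 active means inhibition of the ligand-induced calcium signal above about 50% at the single tested concentration, limit read from the data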
Myeloid diff 2 = compounds promoting myeloid differentiation. 360,000 compounds, 1% hits. AID 624256. ER-HoxA9 myeloid progenitors, lysozyme-GFP differentiation, flow cytometry. calls only at 10 µM;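 active means normalized GFP-positive differentiation at or above the plate's own cutoff, the solvent-only control mean plus 3 SD; inconclusive means no clear call, values can overlap the other calls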;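 further: cells exposed to compound for four days before flow analysis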
Cardiac RTF inh = cardiac RTF calcium desensitization; IANBD-labeled cardiac RTF, Ca2+ fluorescence; inhibition, % at 7.15 µM; 340,000 compounds, 0.12% hits;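 active means inhibition above the mean inhibition of all tested compounds plus 3 SD, cut at about 17% in these data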;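 further: assay run at fixed EC70 calcium of 1.6 mM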
RTF Ca inh conf = cardiac RTF calcium sensitivity inhibition, confirmation | shares compounds with Cardiac RTF inh | reconstituted cardiac thin filaments, calcium sensitivity fluorescence | inhibition, % at 7.15 µM | 360 compounds, 8% hits | AID 504635; in the data active means inhibition above about 18%
* marks the source's active call; other numbers are inactive results; i = inactive; ? = inconclusive; . = no result given; + = active, no number.

SMILES	CRFR2-BP ag	RTF Ca sens act	CRFR2-BP antag	Myeloid diff 2	Cardiac RTF inh	RTF Ca inh conf
Cc1ccc(S(=O)(=O)N2CCCCC2C(=O)O)cc1 (stereo not drawn)	10	-2	-19	i	-4	.
CCNC(=S)Nc1ccc(N2CCCCC2)cc1	-1	-2	-4	i	-3	.
O=C(C1CCCC1)N1CCCC(Nc2ccccc2)C1 (stereo not drawn)	-1	0	0	i	0	.
O=C(N/N=C/c1cccc(F)c1)c1cc(-c2ccco2)nc2ccccc12	-1	-15	3	i	17*	0
CCCCn1c(N)c(N(CCC(C)C)C(=O)COC(=O)c2ccc3ccccc3c2)c(=O)[nH]c1=O	0	-4	7	i	-2	.
Cc1ccc(Nc2nc(N)nc(CN3CCN(C)CC3)n2)cc1	-1	-2	-4	i	18*	-6
COc1ccc(CC(=O)NCCc2ccc(Cl)cc2Cl)cc1	1	1	-2	i	22*	-1
CCn1nc([N+](=O)[O-])c(C(C#N)c2nc3cc(C(F)(F)F)ccc3s2)c(Cl)c1=O (stereo not drawn)	28	-11	68*	+	19*	2
OC[C@H]1O[C@@H](c2nc(-c3ccc4[nH]ccc4c3)no2)[C@H](O)[C@@H](O)[C@H]1O	.	.	.	i	.	.
NS(=O)(=O)c1cc(C(=O)NC2CCSc3ccccc32)ccc1Cl (stereo not drawn)	-3	-53	11	i	31*	4
COc1ccc(OC)c(CN2C(=O)CN(S(C)(=O)=O)CC2(C)C(=O)NCc2ccccc2)c1 (stereo not drawn)	.	.	.	i	.	.
CS(=O)(=O)Nc1ccc(C2=NN(S(C)(=O)=O)C(c3ccccc3)C2)cc1 (stereo not drawn)	-1	1	-1	i	-14	.
COc1ccc(NC(=O)Cn2c(=O)cnc3ccccc32)cc1S(=O)(=O)N1CCCCC1	1	0	2	i	0	.
c1coc(CNC2CCCCCCC2)c1	-1	2	-1	i	18*	-5
O=C(CCCN1CCC(C(O)c2ccc(F)cc2)CC1)c1ccc(F)cc1 (stereo not drawn)	.	.	.	i	.	.
COc1cc2c(cc1N)-c1ccc(N)cc1C2	8	2	10	i	-9	.
CC(C)C(C(=O)O)N1C(=O)/C(=C/C=C/c2ccco2)SC1=S (stereo not drawn)	4	-39	-10	i	83*	40*
CCc1nc2ccccc2c(C(=O)OCc2nc3ccccc3c(=O)[nH]2)c1C	2	5	-7	i	-3	.
COc1cccc(/C=C/C(=O)OCC(=O)NCC2CCCCC2)c1OC	-2	-3	0	i	-9	.
COc1ccc(-c2c(C#Cc3ccc(N(C)C)cc3)c3ccccc3n2C)cc1	-2	-2	7	i	0	.
Cc1nc2cccc(C(=O)NCc3ccccc3)c2o1	0	3	2	i	-35	.
C[C@@H]1CC[C@]2(C(=O)O[C@@H]3O[C@H](CO)[C@@H](O)[C@H](O)[C@H]3O)CC[C@]3(C)C(=CCC4[C@@]5(C)CC[C@H](O[C@@H]6OC[C@H](O)[C@H](O[C@@H]7O[C@H](CO)[C@@H](O)[C@H](O)[C@H]7O)[C@H]6O)C(C)(C)C5CC[C@]43C)C2[C@]1(C)O (stereo partly drawn)	-1	0	26	i	-1	.
C/C(CC(C)(C)c1ccccc1)=N\NS(=O)(=O)c1ccccc1	0	-1	3	i	4	.
CCOc1ccc(NS(=O)(=O)c2ccc3c(c2)N(C(C)=O)CCS3)cc1	1	0	-11	i	77*	-2
CN[C@H](CC(=O)O)C(=O)O	1	6	-10	i	18*	-2
SMILES	CRFR2-BP ag	RTF Ca sens act	CRFR2-BP antag	Myeloid diff 2	Cardiac RTF inh	RTF Ca inh conf
CCCc1c(O)nc(SC2CC(=O)N(c3ccc(OC)cc3)C2=O)[nH]c1=O (stereo not drawn)	3	-1	1	i	17*	-2
Cc1cc(C)c(C#N)c(SCC(=O)c2ccccc2)n1	-1	-5	6	i	-12	.
O=C(Nc1cc(S(=O)(=O)N2CCOCC2)ccc1N1CCCC1)C1CC1	1	-4	-15	i	19*	-3
C[C@@H](O)C1NC(=O)[C@H](CCCCN)NC(=O)c2cc([N+](=O)[O-])cc(I)c2OCC[C@@H](C(N)=O)NC1=O (stereo partly drawn)	0	-3	7	i	-1	.
CN(C)CCCN1C(=O)C2CCc3[nH]c4ccccc4c3C2C1=O (stereo not drawn)	2	6	-5	i	19*	-4
C=CC[C@@H](CC(=O)N(CCO)Cc1ccccc1)C(=O)NC[C@H](OC(=O)[C@@H](CC=C)Cc1ccc(F)cc1)c1ccccc1	2	3	11	?	-2	.
CCCNC(=O)CSc1nccn1Cc1ccc(OC)cc1	-3	3	15	i	18*	-1
Cc1ccc(N(CC(=O)NC2CCCC2)C(=O)CCC(=O)Nc2nc(C)cs2)cc1	17	-4	-37	i	2	.
CN(C)S(=O)(=O)c1ccc(NC(=O)N2CCN(c3ccccc3Cl)CC2)cc1	-1	-6	-6	i	19*	-3
COc1ccc([N+](=O)[O-])cc1NC(=O)CSc1nncn1-c1ccccc1	-1	-8	-6	i	19*	1
CCN(CC(=O)Nc1c(F)cccc1F)C(=O)/C=C/c1ccc2ccccc2n1	-5	-11	19	i	20*	2
O=C(O)c1ccc2nc(-c3ccco3)c(-c3ccco3)nc2c1	8	-30	-15	i	47*	70*
COc1ccc(CNC(=O)C2CCN(S(=O)(=O)c3ccc4c(c3)CC(C)N4C(C)=O)CC2)cc1 (stereo not drawn)	-1	6	30	i	-7	.
Cc1c(CCOC(=O)C23CC4CC(CC(C)(C4)C2)C3)sc[n+]1CC(=O)c1ccccc1	-1	3	-33	i	19*	-6
C=CCN1C=CC(=O)[C@@H](OC(=O)Nc2ccc(Br)cc2)[C@H]1c1ccccc1Br	3	-8	-31	i	-1	.
CC(=O)N1CCN(CC(=O)NC(=O)Nc2ccc3c(c2)OCCO3)CC1	1	-2	6	.	9	.
CCN1/C(=C/c2ccc3ccccc3[n+]2CC)C=Cc2ccccc21	-1	-12	9	?	17*	6
CCOc1ccccc1-c1nc(-c2ccc(NC(=O)Cc3ccccc3OC)cc2)no1	2	1	-16	i	18*	-4
CCc1nc(CN(C)C(=O)C2CCC(=O)N(Cc3cccc(F)c3)C2)no1 (stereo not drawn)	0	6	-5	i	-2	.
O=C1CCCc2c1cnc1ncnn21	3	-6	-3	i	18*	-3
COc1ccc(N2CC(C)(C)[C@H](CC(=O)Nc3ccccc3)C2=O)cc1	0	.	2	i	.	.
Cc1ccc(C)c(-n2c(-c3ccc(Br)cc3)csc2=NC(=O)c2ccccc2F)c1	5	4	-16	i	-6	.
O=C(O)c1ccc2c(c1)[C@@H]1C=CC[C@@H]1[C@H](c1ccccn1)N2	1	-37	7	i	86*	22*
CCN(CC)c1ccc(/C=N/n2c(-c3ccccc3Br)n[nH]c2=S)cc1	0	2	-11	i	-5	.
